Experimental data reported in PubChem BioAssay AID1053117 (Broad Institute, 2014).
Entries with a potency or affinity are not part of this list. The source made the active and inactive calls.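 How the source made its calls: active means compounds lowering cell ATP signal with a fitted half-effect dose at most twice the top valid dose; inconclusive means flat curve with 30 to 70% signal loss, or bad fit; inactive means wrong direction, flat within 30%, or weaker than limit.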

Assay: viability loss in HEK293 kidney cells – cell-based, cherry-picks, set 5, cytotoxicity control, dose response (AID 1053117);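 further: more negative means greater loss of ATP signal and more cytotoxicity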
Conditions: HEK293T viability, CellTiter-Glo ATP luminescence, 72 h; series mostly up to 26 µM; activity change, negative = cytotoxicity: at the top concentration

| SMILES | activity change, negative = cytotoxicity |
| --- | --- |
| C[C@H](O)C#Cc1ccc2c(c1)O[C@H](CN(C)C)[C@H](C)CN([C@@H](C)CO)S2(=O)=O | -0.553% (inactive) |
| C[C@@H]1CN([C@H](C)CO)C(=O)c2cc(-c3ccccc3)cnc2O[C@H]1CN(C)C(=O)c1cccc(F)c1 | -9.1% (inactive) |
| Cc1oc2ccc(O)cc2c1C(=O)c1ccc(Br)cc1 | -12.3% (inactive) |
| COc1ccc(-c2oc3ncnc(NCCCN4CCOCC4)c3c2-c2ccc(OC)cc2)cc1 | -10.4% (inactive) |
| O=C(Nc1ccccc1F)N1C[C@@H]2[C@H](c3ccccc31)[C@H](CO)N2C(=O)C1CC1 | -4.96% [at 23.5 µM] (inactive) |
